# Assay results published in PubChem BioAssay.
# The source made the active and inactive calls.
# Tests used:
# [1] = test system: PRMT1 (protein arginine N-methyltransferase 1); test: small molecules binding arginine methyltransferase PRMT1 – biochemical, small-molecule microarray, 635 nm fluorescence, primary screen (AID 1088); conditions: higher = more signal;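 note: binding of Prmt1 protein to compounds spotted on small-molecule microarray slides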
# [2] = growth effects on S. cerevisiae YJM789 – YJM789 clinical isolate, OD600, 24 h, basal, primary screen (AID 1089); conditions: higher = more signal, called active from +8 up or from −8 down;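 note: growth of clinical yeast isolate S. cerevisiae YJM 789 seeded 1000 cells per well; test concentration not given here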
# [3] = S. pombe growth modifiers, basal conditions – strain 972, OD600, 24 h, no modulator, primary screen (AID 1090);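 note: basal condition with compound alone and no growth modifier present; test concentration not given here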; conditions: S. pombe 972 growth, higher = more signal, called active from +8 up or from −8 down
# [4] = budding yeast growth modifiers under rapamycin – strain BY4716, OD600, 96 h, primary screen (AID 1091); note: test concentration not given here; conditions: S. cerevisiae BY4716 + rapamycin, higher = more signal, called active from +8 up or from −8 down
# [5] = target: Torsin-1A-interacting protein 2 (Homo sapiens) (UniProt Q8NFQ8); test: small molecules binding lysate-expressed LULL1 – cell lysate, human LULL1 lysate, 635/667 nm fluorescence, primary screen (AID 1092); conditions: small-molecule microarray, hLULL1 lysate binding, 635 nm fluorescence; higher = more signal;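 note: probe is lysate of COS7 cells overexpressing human LULL1; score merges per-feature 667 nm fluorescence with signal-to-noise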
# Sequence of Torsin-1A-interacting protein 2 (Homo sapiens) (Q8NFQ8 whole entry, looked up): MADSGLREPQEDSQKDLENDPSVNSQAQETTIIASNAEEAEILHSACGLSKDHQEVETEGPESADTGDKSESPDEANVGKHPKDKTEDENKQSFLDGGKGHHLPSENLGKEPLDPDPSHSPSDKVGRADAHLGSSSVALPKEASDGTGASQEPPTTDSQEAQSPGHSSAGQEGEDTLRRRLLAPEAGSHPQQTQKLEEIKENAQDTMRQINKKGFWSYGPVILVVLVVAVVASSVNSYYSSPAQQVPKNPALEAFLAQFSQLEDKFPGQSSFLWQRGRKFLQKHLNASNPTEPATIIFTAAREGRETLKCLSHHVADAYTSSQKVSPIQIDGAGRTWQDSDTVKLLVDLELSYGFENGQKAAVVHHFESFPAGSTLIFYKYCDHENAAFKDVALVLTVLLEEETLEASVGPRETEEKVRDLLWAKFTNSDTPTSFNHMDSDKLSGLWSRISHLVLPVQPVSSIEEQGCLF
# [6] = optical density change of DRC41 E. coli – strain DRC41, OD650, 24 h, E. coli filamentation project, primary screen (AID 1093);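 note: MC1000 strain lacking acrAB efflux and sulA so SOS filamentation is blocked; test concentration not given here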; conditions: E. coli DRC41 growth, higher = more signal, called active from +8 up or from −8 down
# [7] = probe aLefty2 binding to arrayed compounds – biochemical, biotinylated probe, 635/667 nm fluorescence, primary screen (AID 1094); conditions: small-molecule microarray, higher = more signal;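 note: score merges spot fluorescence near 667 nm with spot signal-to-noise ratio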
# [8] = test system: Noggin (protein binding on small-molecule microarray); test: small molecules binding Noggin protein – biochemical, 635/667 nm fluorescence, primary screen (AID 1095); conditions: 635 nm fluorescence, higher = more signal;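 note: score merges 667 nm feature fluorescence with signal to noise over triplicate slides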
# [9] = target: Neurogenic locus notch homolog protein 3 (Homo sapiens) (UniProt Q9UM47); test: small molecules binding NOTCH3 protein – biochemical, 635/667 nm fluorescence, primary screen (AID 1096); conditions: small-molecule microarray, 635 nm fluorescence, higher = more signal
# Sequence of Neurogenic locus notch homolog protein 3 (Homo sapiens) (Q9UM47 whole entry, looked up): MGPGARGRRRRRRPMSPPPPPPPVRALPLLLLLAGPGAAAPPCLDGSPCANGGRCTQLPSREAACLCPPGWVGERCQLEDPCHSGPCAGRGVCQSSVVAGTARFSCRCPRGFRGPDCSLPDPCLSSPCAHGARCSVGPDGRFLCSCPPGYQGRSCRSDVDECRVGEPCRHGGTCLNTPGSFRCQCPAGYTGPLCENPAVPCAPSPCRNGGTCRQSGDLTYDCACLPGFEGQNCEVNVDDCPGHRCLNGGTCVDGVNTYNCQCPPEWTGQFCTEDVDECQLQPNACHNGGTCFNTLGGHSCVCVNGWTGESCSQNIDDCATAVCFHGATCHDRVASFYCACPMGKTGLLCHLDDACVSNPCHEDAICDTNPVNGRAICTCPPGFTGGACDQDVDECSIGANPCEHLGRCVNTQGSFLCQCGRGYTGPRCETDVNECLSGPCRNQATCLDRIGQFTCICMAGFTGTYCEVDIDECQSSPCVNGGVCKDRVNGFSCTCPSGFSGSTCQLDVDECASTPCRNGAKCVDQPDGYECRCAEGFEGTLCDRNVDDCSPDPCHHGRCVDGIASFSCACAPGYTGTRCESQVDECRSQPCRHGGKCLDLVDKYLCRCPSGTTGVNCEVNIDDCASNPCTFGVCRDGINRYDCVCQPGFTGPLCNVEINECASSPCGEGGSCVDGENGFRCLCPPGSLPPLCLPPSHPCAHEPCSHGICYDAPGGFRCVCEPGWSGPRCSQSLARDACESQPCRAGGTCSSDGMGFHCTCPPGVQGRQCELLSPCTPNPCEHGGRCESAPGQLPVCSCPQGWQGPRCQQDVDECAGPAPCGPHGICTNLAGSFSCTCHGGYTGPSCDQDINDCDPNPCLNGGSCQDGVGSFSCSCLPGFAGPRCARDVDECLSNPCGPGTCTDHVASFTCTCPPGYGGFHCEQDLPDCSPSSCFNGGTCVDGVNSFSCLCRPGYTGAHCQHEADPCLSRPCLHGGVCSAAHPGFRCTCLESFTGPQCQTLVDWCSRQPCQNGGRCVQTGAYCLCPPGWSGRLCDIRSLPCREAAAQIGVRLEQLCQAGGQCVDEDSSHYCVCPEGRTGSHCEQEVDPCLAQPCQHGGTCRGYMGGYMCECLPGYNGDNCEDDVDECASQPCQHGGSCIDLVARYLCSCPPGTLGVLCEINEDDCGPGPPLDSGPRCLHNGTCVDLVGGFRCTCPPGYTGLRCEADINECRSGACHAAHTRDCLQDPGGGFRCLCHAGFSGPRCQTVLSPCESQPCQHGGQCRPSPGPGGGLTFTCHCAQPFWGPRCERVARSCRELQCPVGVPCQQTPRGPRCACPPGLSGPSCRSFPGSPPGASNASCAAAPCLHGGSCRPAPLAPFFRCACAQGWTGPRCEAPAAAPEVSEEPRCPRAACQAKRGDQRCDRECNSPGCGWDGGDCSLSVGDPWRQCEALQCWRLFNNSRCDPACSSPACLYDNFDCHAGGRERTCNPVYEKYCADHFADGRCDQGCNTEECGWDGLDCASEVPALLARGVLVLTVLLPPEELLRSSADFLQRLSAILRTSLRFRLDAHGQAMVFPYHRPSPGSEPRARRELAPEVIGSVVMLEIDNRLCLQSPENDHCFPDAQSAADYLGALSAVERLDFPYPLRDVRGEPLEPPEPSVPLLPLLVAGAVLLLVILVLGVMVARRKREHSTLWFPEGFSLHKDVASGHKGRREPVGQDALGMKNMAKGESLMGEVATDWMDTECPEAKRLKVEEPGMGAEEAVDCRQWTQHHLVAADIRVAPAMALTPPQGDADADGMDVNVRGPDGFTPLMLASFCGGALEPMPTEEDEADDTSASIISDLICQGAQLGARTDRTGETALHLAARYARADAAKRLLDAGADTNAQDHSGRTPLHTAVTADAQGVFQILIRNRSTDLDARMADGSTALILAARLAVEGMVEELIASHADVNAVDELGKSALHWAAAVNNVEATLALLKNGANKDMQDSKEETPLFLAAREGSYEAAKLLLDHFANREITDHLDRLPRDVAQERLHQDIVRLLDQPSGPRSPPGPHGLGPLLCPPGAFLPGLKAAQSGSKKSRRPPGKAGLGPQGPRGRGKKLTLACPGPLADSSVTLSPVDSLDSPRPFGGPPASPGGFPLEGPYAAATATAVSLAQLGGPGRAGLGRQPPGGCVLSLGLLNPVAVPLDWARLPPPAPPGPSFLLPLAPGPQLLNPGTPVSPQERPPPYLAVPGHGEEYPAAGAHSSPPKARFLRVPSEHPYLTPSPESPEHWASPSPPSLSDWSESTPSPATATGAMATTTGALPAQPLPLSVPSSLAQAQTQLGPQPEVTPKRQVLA
# [10] = probe aEGFR binding to arrayed compounds – biochemical, biotinylated probe, 635/667 nm fluorescence, primary screen (AID 1097); conditions: small-molecule microarray, higher = more signal;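 note: probe is a biotinylated anti-EGFR antibody binding compounds printed on slides; score combines fluorescence near 667 nm and signal to noise of each spot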
# [11] = test system: Plasmodium falciparum Sir2 (PF13_0152, Sir2A); test: Plasmodium falciparum Sir2A binding compounds – biochemical, small-molecule microarray, 635 nm fluorescence, primary screen (AID 1098); conditions: fluorescence 635 nm, higher = more signal;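 note: score merges spot fluorescence intensity with its signal-to-noise ratio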
# [12] = probe aDKK1 binding to arrayed compounds – biochemical, biotinylated probe, 635/667 nm fluorescence, primary screen (AID 1099); conditions: small-molecule microarray, higher = more signal;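 note: score merges 667nm spot fluorescence with signal to noise across triplicate slides; reference of the scale not given here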
# [13] = probe aCHRDL2 binding to arrayed compounds – biochemical, biotinylated probe, 635/667 nm fluorescence, primary screen (AID 1100); conditions: small-molecule microarray, higher = more signal
# [14] = change in splice reporter luminescence, either direction, cell-based, HEK293, spliceosome inhibition project, primary screen (AID 1101); conditions: HEK293 splicing luciferase reporter, 24 h, higher = more signal, called active from +8 up or from −8 down;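 note: HEK293 cells carrying a splicing-competent luciferase reporter gene; test concentration not given here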
# [15] = target: Fibroblast growth factor 10 (Homo sapiens) (UniProt O15520); test: compounds binding fibroblast growth factor 10 – biochemical, small-molecule microarray, 635 nm fluorescence, primary screen (AID 1102); conditions: FGF10 binding, fluorescence 635 nm, higher = more signal
# Sequence of Fibroblast growth factor 10 (Homo sapiens) (O15520 whole entry, looked up): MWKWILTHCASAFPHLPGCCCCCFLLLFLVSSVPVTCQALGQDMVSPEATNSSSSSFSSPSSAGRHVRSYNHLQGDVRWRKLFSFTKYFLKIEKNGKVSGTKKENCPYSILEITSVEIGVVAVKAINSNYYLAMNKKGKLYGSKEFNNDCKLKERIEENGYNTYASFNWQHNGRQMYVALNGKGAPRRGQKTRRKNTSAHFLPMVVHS
# [16] = test system: glycogen synthase kinase-3 (GSK3A per assay name; protocol says GSK3B); test: compounds binding glycogen synthase kinase-3 – biochemical, small-molecule microarray, 635 nm fluorescence, GSK3A, primary screen (AID 1103); conditions: fluorescence 635 nm, higher = more signal; note: the record names both GSK3A and GSK3B
# [17] = target: Epidermal growth factor receptor (Homo sapiens) (UniProt P00533); test: compounds binding epidermal growth factor receptor – biochemical, small-molecule microarray, 635 nm fluorescence, primary screen (AID 1104); conditions: EGFR binding, higher = more signal;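 note: score merges 667 nm emission intensity with spot signal to noise over triplicate slides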
# Sequence of Epidermal growth factor receptor (Homo sapiens) (P00533 whole entry, looked up): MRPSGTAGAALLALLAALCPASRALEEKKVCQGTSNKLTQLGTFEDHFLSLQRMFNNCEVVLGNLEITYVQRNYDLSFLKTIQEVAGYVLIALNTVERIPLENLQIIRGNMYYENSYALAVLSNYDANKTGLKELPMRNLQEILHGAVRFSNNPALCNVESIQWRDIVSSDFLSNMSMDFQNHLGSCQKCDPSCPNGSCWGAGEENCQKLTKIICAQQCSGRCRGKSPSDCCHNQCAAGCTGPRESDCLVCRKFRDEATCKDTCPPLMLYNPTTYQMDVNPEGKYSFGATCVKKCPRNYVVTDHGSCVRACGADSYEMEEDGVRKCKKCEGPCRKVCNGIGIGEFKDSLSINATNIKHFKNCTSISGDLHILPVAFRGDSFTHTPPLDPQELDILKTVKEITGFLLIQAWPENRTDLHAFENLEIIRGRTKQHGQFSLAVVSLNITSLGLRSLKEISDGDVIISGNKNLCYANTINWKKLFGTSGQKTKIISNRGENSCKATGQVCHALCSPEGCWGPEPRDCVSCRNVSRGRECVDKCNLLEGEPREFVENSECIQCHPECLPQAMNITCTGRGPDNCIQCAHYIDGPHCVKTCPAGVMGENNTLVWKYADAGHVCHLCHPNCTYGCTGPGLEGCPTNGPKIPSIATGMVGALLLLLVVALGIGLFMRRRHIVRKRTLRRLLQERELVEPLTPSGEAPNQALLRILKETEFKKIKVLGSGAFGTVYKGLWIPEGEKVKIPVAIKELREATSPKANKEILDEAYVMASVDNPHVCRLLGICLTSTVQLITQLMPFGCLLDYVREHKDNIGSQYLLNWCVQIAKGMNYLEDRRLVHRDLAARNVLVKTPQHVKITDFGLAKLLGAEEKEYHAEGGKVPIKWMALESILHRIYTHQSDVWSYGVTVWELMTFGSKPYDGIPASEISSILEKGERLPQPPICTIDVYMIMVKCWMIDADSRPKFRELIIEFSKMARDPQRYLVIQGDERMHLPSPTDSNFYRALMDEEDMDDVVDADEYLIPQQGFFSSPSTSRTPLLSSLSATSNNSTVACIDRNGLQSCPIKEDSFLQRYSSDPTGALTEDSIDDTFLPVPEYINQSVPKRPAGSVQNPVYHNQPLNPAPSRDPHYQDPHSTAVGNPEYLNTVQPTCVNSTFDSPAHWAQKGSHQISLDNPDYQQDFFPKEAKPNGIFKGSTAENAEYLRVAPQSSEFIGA
# [18] = target: Follistatin-related protein 3 (Homo sapiens) (UniProt O95633); test: compounds binding follistatin-related protein 3 – biochemical, small-molecule microarray, 635 nm fluorescence, primary screen (AID 1105); conditions: FSTL3 binding, higher = more signal;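 note: score merges emission near 667 nm and signal to noise per printed spot across three slides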
# Sequence of Follistatin-related protein 3 (Homo sapiens) (O95633 whole entry, looked up): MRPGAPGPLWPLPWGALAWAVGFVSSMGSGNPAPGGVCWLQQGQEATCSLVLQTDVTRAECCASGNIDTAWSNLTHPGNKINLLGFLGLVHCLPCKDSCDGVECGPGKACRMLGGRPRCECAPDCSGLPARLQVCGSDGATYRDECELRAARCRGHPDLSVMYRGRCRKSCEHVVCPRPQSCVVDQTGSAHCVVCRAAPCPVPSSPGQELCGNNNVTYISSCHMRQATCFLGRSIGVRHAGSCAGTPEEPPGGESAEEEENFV
# [19] = target: Dickkopf-related protein 1 (Homo sapiens) (UniProt O94907); test: small molecules binding DKK1 protein – biochemical, small-molecule microarray, 635 nm fluorescence scan, primary screen (AID 1106); conditions: higher = more signal;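 note: score merges emission near 667 nm with signal to noise over three replicate slides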
# Sequence of Dickkopf-related protein 1 (Homo sapiens) (O94907 whole entry, looked up): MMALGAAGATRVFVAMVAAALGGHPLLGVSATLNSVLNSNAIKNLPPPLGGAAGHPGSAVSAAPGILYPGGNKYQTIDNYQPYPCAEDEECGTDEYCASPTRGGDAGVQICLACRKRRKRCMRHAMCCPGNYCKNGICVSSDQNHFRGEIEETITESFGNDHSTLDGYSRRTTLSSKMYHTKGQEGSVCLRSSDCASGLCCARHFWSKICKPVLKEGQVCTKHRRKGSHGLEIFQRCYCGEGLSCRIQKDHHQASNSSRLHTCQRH
# [20] = test system: Inhibin beta A chain (activin A); test: small molecules binding activin A – biochemical, small-molecule microarray, 635 nm fluorescence scan, primary screen (AID 1107); conditions: INHBA, higher = more signal;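 note: mouse activin A protein probed at 4.33 µg/mL on printed slides; score merges bound-protein fluorescence near 667 nm with spot signal-to-noise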
SMILES,composite z-score [1],z-score [2],z-score [3],z-score [4],composite z-score [5],z-score [6],composite z-score [7],composite z-score [8],composite z-score [9],composite z-score [10],composite z-score [11],composite z-score [12],composite z-score [13],z-score [14],composite z-score [15],composite z-score [16],composite z-score [17],composite z-score [18],composite z-score [19],composite z-score [20]
COCCOC(=O)N1C(=O)[C@@]2(c3cc(C#CCNC(N)=O)ccc31)[C@H](c1ccc(OCCO)cc1)N1[C@H](c3ccccc3)[C@H](c3ccccc3)OC(=O)[C@H]1[C@@H]2C(N)=O,0.981,2.18 (inactive),1.16 (inactive),2.29 (inactive),1.92,1.11 (inactive),0.221,0.228,0.542,0.387,0.826,0.695,0.435,0.928 (inactive),0.748,-0.0886,1.14,0.455,0.204,1.07
CC(C)CCC[C@@H](C)[C@H]1CC[C@@]2(C)C3=C(CC[C@]12C)[C@@]1(C)CC[C@H](OC(=O)c2ccccc2)C(C)(C)C1CC3 (stereo not given in full),-0.0528,-1.9 (inactive),-0.547 (inactive),-0.568 (inactive),-0.11,1.59 (inactive),-0.193,0.559,0.316,-0.0828,0.238,-0.279,-0.501,-1.54 (inactive),0.155,0.21,0.375,0.429,0.61,-0.0754
O=C(CS)NCCCCCCNC(=O)[C@@H]1C[C@@H]2C(=O)NCC(=O)N2[C@@H]1c1ccc(O)cc1,0.801,-2.07 (inactive),0.172 (inactive),-0.436 (inactive),2.92,0.869 (inactive),-0.0692,-0.728,-0.028,-0.218,1.57,-0.11,0.592,-1.65 (inactive),-0.297,-0.135,-0.395,-0.586,-0.262,-0.716
COCCCNC(=O)[C@@H]1c2ccccc2C(=O)N(C2Cc3ccccc3C2)[C@H]1c1ccc(CO)cc1,1.17,0.0011 (inactive),-0.471 (inactive),-0.559 (inactive),1.74,0.935 (inactive),-0.0237,0.163,-0.0847,-0.0549,0.122,0.299,0.186,0.0141 (inactive),0.639,1.04,0.172,0.121,0.447,0.952
COC(=O)[C@@]1(Cc2ccc(F)cc2)[C@H]2c3cc(C(=O)N(C)C)n(Cc4ccc(O)c(OC)c4)c3C[C@H]2CN1C(=O)c1ccccc1,0.423,0.0973 (inactive),-1.2 (inactive),0.485 (inactive),2.2,1.02 (inactive),0.0043,0.718,1.13,0.0977,0.472,0.0331,0.128,-4.34 (inactive),0.448,0.538,0.269,0.0792,0.134,0.937
CC(C)CNC(=O)[C@@H]1c2ccccc2C(=O)N(C2CCCCC2)[C@H]1c1ccc(CO)cc1,0.933,-0.417 (inactive),-0.641 (inactive),-0.812 (inactive),3.03,3.31 (inactive),-0.137,-0.369,-0.358,-0.218,1.65,0.477,0.962,-1.25 (inactive),-0.0953,0.185,-0.602,-0.333,-0.308,0.0986
